# Screens as filed in PubChem.
# In the library only some 6.7% were active in any assay of this set; here they are far more common.
# Anthrax LF inh2 = Bacillus anthracis LF protease inhibitors, primary screen, biochemical, multiplex microsphere, MLPCN library. Lethal factor (Bacillus anthracis), P15917. multiplex microsphere protease cleavage assay. inhibition, % at 10 µM. 360,000 tested, 0.12% active. AID 588501, 2011; further: plate controls were buffer without enzyme for full effect and enzyme alone for no effect
# Target sequence (P15917 whole entry, looked up): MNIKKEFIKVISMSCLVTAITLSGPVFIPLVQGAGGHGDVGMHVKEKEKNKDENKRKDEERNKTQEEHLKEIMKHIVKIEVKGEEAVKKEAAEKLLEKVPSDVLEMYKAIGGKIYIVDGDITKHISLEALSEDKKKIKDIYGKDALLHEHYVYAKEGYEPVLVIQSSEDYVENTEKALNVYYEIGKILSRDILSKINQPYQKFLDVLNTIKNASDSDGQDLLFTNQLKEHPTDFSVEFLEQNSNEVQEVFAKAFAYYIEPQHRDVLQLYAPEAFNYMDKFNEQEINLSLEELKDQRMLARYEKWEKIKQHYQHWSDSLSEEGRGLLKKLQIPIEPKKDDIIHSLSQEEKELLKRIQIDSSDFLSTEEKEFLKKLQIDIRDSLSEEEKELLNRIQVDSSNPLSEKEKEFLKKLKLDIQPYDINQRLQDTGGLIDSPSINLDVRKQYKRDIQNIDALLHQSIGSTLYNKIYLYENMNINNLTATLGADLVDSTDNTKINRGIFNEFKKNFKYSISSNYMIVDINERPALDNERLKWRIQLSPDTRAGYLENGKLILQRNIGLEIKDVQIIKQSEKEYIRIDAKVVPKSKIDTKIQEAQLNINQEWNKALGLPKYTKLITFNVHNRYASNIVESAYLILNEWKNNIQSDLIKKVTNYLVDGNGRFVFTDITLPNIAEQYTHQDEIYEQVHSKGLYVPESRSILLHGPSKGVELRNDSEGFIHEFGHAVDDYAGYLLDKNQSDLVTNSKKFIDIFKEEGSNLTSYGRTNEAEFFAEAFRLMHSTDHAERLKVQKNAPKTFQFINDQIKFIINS
# GDH-TPI counter-1 = GDH-TPI coupling enzyme inhibitors, primary screen, artefact control for M. tuberculosis FBA inhibitor project, biochemical, absorbance, full deck | GDH-TPI coupled enzyme counterscreen, NADH absorbance | inhibition, % at 4.8 µM | 360,000 tested, 1.2% active | AID 588335, 2011; in the data active means inhibition above about 30%;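 further: 0% = DMSO wells and 100% = wells lacking the enzyme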
# BoNT F protease = BoNT/F light chain protease inhibitors, primary screen, biochemical, flow cytometry, MLPCN library; inhibition, % at 10 µM; Botulinum neurotoxin type F light chain protease (Clostridium botulinum); 360,000 tested, 0.22% active; Multiplex microsphere protease cleavage assay; in the data active means inhibition above about 35%, passing the limit was not always enough; further: plate controls were buffer without enzyme for full effect and enzyme alone for no effect
# BoNT A protease = BoNT/A light chain protease inhibitors, primary screen, biochemical, flow cytometry, MLPCN library | Botulinum neurotoxin type A light chain protease (Clostridium botulinum A str. ATCC 3502) | multiplex microsphere protease substrate cleavage | inhibition, % at 10 µM | 360,000 tested, 0.17% active | AID 588499, 2011; further: plate controls were buffer without enzyme for full effect and enzyme alone for no effect
# Bead autofluor = counter-screen for toxin protease inhibitors: compound fluorescence. compound autofluorescence counterscreen, microsphere flow cytometry; hits give high values. fluorescence intensity (concentration not given with the values). 360,000 tested, 3.1% active; in the data active means fluorescence intensity above about 16000
# Mtb FBA inh = Mtb FBA enzyme inhibitors, primary screen, biochemical, fluorescence, strain H37Rv; AID 588726, 2011; 360,000 tested, 2.3% active; Fructose-bisphosphate aldolase (Mycobacterium tuberculosis (strain ATCC 25618 / H37Rv)), …; purified M. tuberculosis FBA, fluorescence read-out; inhibition, % at 1 µM; in the data active means inhibition above about 27%;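 further: 0% = vehicle and 100% = reference inhibitor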
# Mtb FBA inh conf = M. tuberculosis aldolase blockers, biochemical, fluorescence, strain H37Rv, confirmation | shares compounds with Mtb FBA inh | inhibition, % at 1 µM | purified M. tuberculosis FBA, fluorescence read-out | 5,600 tested, 78% active; in the data active means inhibition above about 27%;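 further: 0% = vehicle wells and 100% = reference inhibitor wells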
# GDH-TPI counter-2 = GDH-TPI coupling enzyme inhibitors, artefact control for M. tuberculosis FBA inhibitor project, biochemical, fluorescence, high throughput; shares compounds with Mtb FBA inh; 5,600 tested, 81% active; inhibition, % at 1 µM; AID 652141, 2013; GDH-TPI coupled enzyme counterscreen; in the data active means inhibition above about 10%
# * marks the source's active call; other numbers are inactive results; ? = inconclusive; nt = not tested or not shown; + = active, no number. Unless noted, no stated cut-off is given here; in the data, active means inhibition above about 30%; inconclusive means no clear call, values can overlap the other calls; inactive means below that.
SMILES,Anthrax LF inh2,GDH-TPI counter-1,BoNT F protease,BoNT A protease,Bead autofluor,Mtb FBA inh,Mtb FBA inh conf,GDH-TPI counter-2
O=C(O)C1Cc2ccccc2CN1S(=O)(=O)c1ccc(Cl)cc1 (stereo unspecified),-5,1,-3,0,3836,5,nt,nt
CCc1ccc(N2CC(C(=O)Nc3ccc(S(=O)(=O)Nc4ncccn4)cc3)CC2=O)cc1 (stereo unspecified),-3,-4,14,-2,6115,4,nt,nt
O=C(c1ccc2nc3ccc(Cl)cc3c(=O)n2c1)N1CCOCC1,0,13,0,-2,21084*,93*,+,+
COc1cc2[nH]c3c(=O)n(CCN4CCCCC4)cnc3c2cc1OC,-1,24,8,-1,3341,41*,107*,92*
CCn1c(SCc2ccccc2Cl)nc2nc3c(cc2c1=O)CCCC3,-6,3,-15,0,2233,28*,85*,61*
CCCC(=O)NC1CCCc2c1cnn2-c1ccc(C)c(C)c1 (stereo unspecified),0,0,0,0,4151,2,nt,nt
COc1cc(C)ccc1OCCOc1c(Cl)cc(Cl)cc1Cl,-3,5,-13,-1,2958,2,nt,nt
CC(=O)Nc1ccc(S(=O)(=O)N2CCN(C(=O)N3CCOCC3)CC2)cc1,0,7,-7,0,5469,1,nt,nt
CN(C)c1ccccc1C(=O)c1ccccc1N(C)C,-1,29,-9,2,3034,1,nt,nt
CCN(CC)C(=O)[C@H]1C[C@H](CC(=O)NCCCN(C)C)C(=O)N2CCc3c([nH]c4cc(-c5ccco5)ccc34)[C@]12C,0,-3,-3,0,3731,46*,+,+
Cn1c(=N)c(S(=O)(=O)c2ccccc2)cc2c(=O)n3ccccc3nc21,2,-1,?,0,4233,60*,71*,54*
CCCNS(=O)(=O)c1ccc(OCC(=O)N(C)Cc2ccccc2)cc1,-2,12,3,-1,3705,-1,nt,nt
Cc1[nH]nc2c1C(c1ccc(F)cc1)C1=C(CC(C)(C)CC1=O)N2 (stereo unspecified),-1,6,-20,-1,4228,34*,56*,43*
Cc1ccccc1Oc1cc(-n2ncc(Cl)c(Cl)c2=O)ncn1,3,10,9,1,10338,1,nt,nt
N#Cc1nc(-c2cccc3ccccc23)oc1NCCN1CCCCC1,-2,11,-8,-1,9785,70*,195*,188*
O=C(O)c1ccc(C(=O)Nc2cccc3ccccc23)c(C(=O)O)c1,-5,9,-1,0,3372,54*,155*,111*
N#Cc1ccc(-c2ccc(OCC(O)Cn3nnc4ccccc43)cc2)cc1 (stereo unspecified),1,3,-7,0,4197,31*,+,+
O=C(NCc1ccc2c(c1)OCO2)c1ccc(Br)cc1,-7,-10,?,1,4289,1,nt,nt
CC(C)CCNc1c(-c2cccs2)nc2ccccn12,8,9,-5,-2,3754,46*,38*,21*
CCNC(=O)/C(C#N)=C/c1c(N2CCN(c3ccccc3)CC2)nc2ccccn2c1=O,5,9,5,0,3739,50*,27,17*
COc1cccc(CN(C)C(=O)c2ccccc2Sc2ccccc2C#N)c1OC,6,2,17,14,3074,0,nt,nt
CCCCN(CC)CCNC(=O)c1cc2c(-c3ccc(Cl)cc3)nn(C)c2s1,13,1,-44,-1,4642,77*,5,-4
